Laboratory results from PubChem BioAssay AID1117319 (Southern Research Institute, 2015).
Values joined by “and” are separate entries in the source; they are usually repeats but may differ in a detail not shown here. Identical values can stand only once. The campaign covered roughly 260,000 compounds. About 1,500 (0.58%) were called active. Inconclusive results (about 5%) are left out.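 How the source made its calls: active means inhibition above a set limit at one or more doses, reproduced on every date tested; inconclusive means results disagree between test dates, or hit never tested in dose response; inactive means the rest.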 The list is a sample of the results. Entries with a potency or affinity are not part of this list.

biological target: Virion infectivity factor (Human immunodeficiency virus type 1 group M subtype B (isolate BH10)) + Virion infectivity factor (Human immunodeficiency virus type 1 group M subtype B (isolate BRU/LAI)) + Virion infectivity factor (Human immunodeficiency virus type 1 group M subtype B (isolate PCV12)) + Virion infectivity factor (Human immunodeficiency virus type 1 group M subtype B (isolate HXB2)) + DNA dC->dU-editing enzyme APOBEC-3G (Homo sapiens) (UniProt P69720+P69721+P69722+P69723+Q9HC16); assay: HIV-1 Vif–A3G interaction blockers – biochemical, TR-FRET, GST-Vif 1-94, biotin-A3G peptide, dose response retest, primary screen (AID 1117319); details: TR-FRET GST-Vif / biotin-A3G peptide binding; active compounds read high;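 further: Vif residues 1-94 fused to GST binding biotinylated APOBEC3G peptide 110-148; 0% = full assay without inhibitor and 100% = GST in place of GST-Vif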

inhibition, inactive:
CCCCn1c(SCC(=O)NCCOC)nc2ccc(N3CCOCC3)cc2c1=O 32.1% and 5.24%, CCCCn1c(SCC(=O)NCc2ccccc2)nc2ccc(N3CCOCC3)cc2c1=O 18.7%, CCCC(=O)Nc1cc(C)c(NC(=O)Cc2ccccc2)cn1 -1.31%, Nc1c(N2CCCC2)cc(Cl)c2nonc12 22.8%, CCN(CC)c1cc(Cl)c2nonc2c1N 0.28%, CCOC(=O)N1CCN(C(=O)c2c(-c3ccccc3)noc2C)CC1 -4.55%, Cc1onc(-c2c(F)cccc2Cl)c1C(=O)NCc1ccco1 0.03%, COc1cccc(-c2cc(C(=O)NCc3ccco3)no2)c1 2.27%, Cc1onc(-c2c(Cl)cccc2Cl)c1C(=O)NCc1ccco1 2.61%, O=C(NCc1ccco1)c1cc(-c2ccccc2)on1 -2.43%, O=C(NCCCn1ccnc1)C(=O)NCC1OCCN1S(=O)(=O)c1ccccc1 (stereo not drawn) 20.3%, Cc1ccc(S(=O)(=O)N2CCCc3ccccc32)cc1 3.67%, Cc1ccc(-c2sc(C(=O)NN)c(C)c2C#N)cc1 -0.1%, CCc1noc(C)c1C(=O)NC1CCCc2c1cnn2-c1cc(C)cc(C)c1 (stereo not drawn) -1.36%, O=C1N[C@@H](c2ccccc2)COC(=O)[C@H](Cc2ccc(F)cc2)CC/C=C/C[C@H]1CC(=O)N(CCO)Cc1ccccc1 3.93%, COc1cccc(-c2cccc(NC(=O)C3CCN(CCCn4cccn4)CC3)c2)c1 6%, CCn1nc(C(=O)Nc2cc(Cl)ccc2-n2cncn2)c2ccccc2c1=O -6.28%, C=CCn1c(O)c(C(CC)=NCc2cccnc2)c(=O)[nH]c1=O 7.28%, C=CCn1c(O)c(C(CC)=Nc2ccccc2NC(=O)CC)c(=O)[nH]c1=O 30.8%, Cc1ccc(OCc2n[nH]c(=S)n2Cc2ccccc2)cc1 24.6%, O=C(Cc1ccccc1)Nc1ccc(N2CCN(Cc3ccccc3F)CC2)cc1 6.73%, COC(=O)C1CCN(C(=O)CCCOc2ccccc2)CC1 8.9%, CC(=O)Nc1ccc(SCC(=O)Nc2ccccc2N2CCOCC2)cc1 -9.09%, COC(=O)c1cc(C(=O)OC)cc(S(=O)(=O)Nc2ccc(Cl)c(N)c2)c1 -4.45%, Oc1ccc(/C=N/n2c(-c3ccco3)csc2=Nc2cccnc2)c(O)c1 21%, COc1ccc(O)c(/C=N/n2c(-c3ccco3)csc2=Nc2cccnc2)c1 6.77%, C=CCN=c1scc(-c2ccccc2)n1/N=C/c1ccccn1 11.2%, CN=c1scc(C)n1/N=C/c1ccc2c(c1)OCO2 13.4%
